Screening data from PubChem.
Many of the other results were omitted from the sample, so hits are more common in it than they were.
RBX1-CUL1 inh = blocks human RBX1-Cullin-1 di-ubiquitin formation; P62877+Q13616; in vitro K48 di-Ub FRET, acceptor:donor ratio, 45 min; inhibition, % at 10 µM; actives 0.6% (n = 140,000); in the data active means inhibition above about 25%
Target sequence (P62877 whole entry, looked up): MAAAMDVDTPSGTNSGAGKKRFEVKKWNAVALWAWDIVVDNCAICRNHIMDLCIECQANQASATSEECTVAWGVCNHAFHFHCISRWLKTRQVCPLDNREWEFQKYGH
Target sequence (Q13616 whole entry, looked up): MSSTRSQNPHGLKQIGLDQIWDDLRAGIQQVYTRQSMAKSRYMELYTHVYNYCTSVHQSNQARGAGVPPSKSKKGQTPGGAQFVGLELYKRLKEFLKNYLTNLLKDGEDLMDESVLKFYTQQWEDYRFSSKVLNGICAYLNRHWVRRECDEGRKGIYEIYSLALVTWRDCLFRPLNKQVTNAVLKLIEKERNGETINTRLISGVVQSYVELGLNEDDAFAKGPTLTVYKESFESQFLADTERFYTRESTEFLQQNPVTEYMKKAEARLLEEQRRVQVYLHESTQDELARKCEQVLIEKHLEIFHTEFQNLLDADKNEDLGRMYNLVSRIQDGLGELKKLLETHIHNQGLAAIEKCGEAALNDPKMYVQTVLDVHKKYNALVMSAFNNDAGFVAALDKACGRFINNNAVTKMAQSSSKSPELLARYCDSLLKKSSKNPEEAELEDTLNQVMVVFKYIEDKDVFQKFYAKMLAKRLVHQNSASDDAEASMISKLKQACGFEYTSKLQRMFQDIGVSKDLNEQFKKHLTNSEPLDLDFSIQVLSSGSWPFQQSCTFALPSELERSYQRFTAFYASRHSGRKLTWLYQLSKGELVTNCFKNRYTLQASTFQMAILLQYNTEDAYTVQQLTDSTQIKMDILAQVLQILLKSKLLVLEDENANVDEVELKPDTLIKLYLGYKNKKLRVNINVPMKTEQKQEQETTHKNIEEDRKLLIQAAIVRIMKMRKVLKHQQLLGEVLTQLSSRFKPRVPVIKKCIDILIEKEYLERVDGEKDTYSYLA
A number is an active result; - = inactive.

SMILES	RBX1-CUL1 inh
COc1ccc(S(=O)(=O)Nc2ccc(-c3cn4ccsc4n3)cc2)cc1C	-
N=C1C(Br)C(=O)Nc2nnc(-c3ccc(Cl)cc3)n21 (stereo not drawn)	31.5
CC(C)(C)Oc1ncc(-c2cccc(I)c2)c(OC(C)(C)C)n1	-
O=C1NN(c2ccccc2)C(=O)/C1=C/c1ccccc1OCCCOc1ccccc1	-
O=C1NN(c2ccc(Br)cc2)C(=O)/C1=C\c1ccc2c(c1)OCO2	-
Cc1nc(-c2ccncc2)ncc1C(C)NCc1nc(C)c(C)nc1C (stereo not drawn)	-
CCOC(=O)C1=C(c2ccccc2)N=c2s/c(=C\c3ccc(N(C)C)c(Br)c3)c(=O)n2C1c1cccc(OC)c1OC (stereo not drawn)	-
O=C1NC(=S)N(c2cccc(Cl)c2Cl)C(=O)/C1=C/c1cn(Cc2ccc3ccccc3c2)c2ccccc12	-
Cc1cc(/C=C2\C(=O)NC(=O)N(c3ccc(Cl)c(Cl)c3)C2=O)c(C)n1-c1cccnc1	40
Cc1cc(/C=C2/SC(=S)N(CC(=O)O)C2=O)c(C)n1-c1ccccc1	-
COc1ccc(F)c(CC2(CCC(=O)N3CCCC3c3ccc(F)cc3)CCC(=O)N2)c1 (stereo not drawn)	-
COc1ccc(S(=O)(=O)Nc2ccc(O)c3ccccc23)cc1	-
Cc1cc2c(n1Cc1ccccc1)C(=O)c1ccccc1-2	-
O=C(Nc1ccc(I)cc1C(F)(F)F)c1cccc(F)c1	-
COc1ccccc1C1CC(c2ccccc2)=NN1c1ccccc1 (stereo not drawn)	-
CCC1CCCCN1C(=O)c1nn2c(C(F)(F)F)cc(-c3ccccc3)nc2c1Cl (stereo not drawn)	-
CCCNc1nc(Nc2ccc(OC(F)(F)F)cc2)nc(N2CCN(C34CC5CC(CC(C5)C3)C4)CC2)n1	-
CCc1ccccc1N1C(=O)/C(=C/c2cccn2-c2ccc(Cl)cc2)C(=O)NC1=S	36.4
O=C1NC(=S)NC(=O)C1=Cc1cc2c(cc1Cl)OCO2	-
Nc1nc(N)c2sc3nc(-c4cccs4)cc(-c4ccc(F)cc4)c3c2n1	-
O=C1C(=O)c2c(C(=O)c3ccccc3)coc2C=C1Br	104.0
CCOC(=O)N1CCN(C(=O)c2ccc(N3CCC(NCc4ccc(F)cc4)CC3)cc2)CC1	-
N#C/C(=C/C(=O)c1ccccc1)c1ccc([N+](=O)[O-])o1	85
CCOC(=O)C1=C(C)N=c2s/c(=C/c3ccoc3)c(=O)n2C1c1ccc(OC)cc1 (stereo not drawn)	-
COC(=O)c1ccc(-c2cccc3c2OC(CNC(=O)Cc2c(C)nn(-c4ccccc4)c2C)C3)nc1 (stereo not drawn)	-
SMILES	RBX1-CUL1 inh
CCOc1ccc(/C=C2/C(=O)NN(c3ccc(Cl)cc3)C2=O)cc1OC	-
COc1cc(Br)cc(/C=C2/SC(=O)N(C(C)C)C2=O)c1O	-
Cc1ncc2c(c1CNC(=O)Cc1cccs1)CCN(C(=O)/C=C/c1ccccc1Cl)C2	-
O=C1NC(=S)N(c2cccc(Cl)c2Cl)C(=O)/C1=C/c1ccc(N2CCOCC2)cc1	29
O=C(CSc1nc2scc(-c3ccco3)c2c(=O)n1-c1ccccc1)c1ccc(F)cc1	96.9
CC(C)(C)C(=O)OC1[C@@H](OC(=O)C(C)(C)C)[C@H](OC(=O)C(C)(C)C)C(O)[C@H](OC(=O)C(C)(C)C)[C@H]1OC(=O)C(C)(C)C (stereo partly drawn)	-
CCOC(=O)c1c(NC(=O)c2ccc(C)cc2)sc2c1CCCCC2	-
CSc1cc(/C=C\c2cc(Cl)sc2Br)cs1	-
O=C1NN(c2cccc(Cl)c2)C(=O)/C1=C\c1ccc(-c2ccc(Br)cc2C(=O)O)o1	80.4
NS(=O)(=O)c1ccc(N=C2CC(=O)Oc3ccccc32)cc1	-
COc1cc(/C=C2\C(=O)NN(c3ccccc3)C2=O)cc(I)c1OCCCOc1ccc(Cl)cc1	-
CC(=O)C(C(C)=O)C1=C(Br)C(=O)C(=O)c2c(C(=O)c3ccccc3)coc21	-
COc1cc(/C=C2/C(=O)N(c3ccc(Cl)c(Cl)c3)N=C2C)cc(OC)c1OC	-
O=C1C=CC(=O)C(C(C=NCc2ccccc2)[N+](=O)[O-])=C1 (stereo not drawn)	97.3
O=C(c1cc(Br)cs1)N1CCN(c2ccccc2F)CC1	-
O=C1/C(=C\c2ccccc2)SC(=S)N1c1cccc(Cl)c1	-
Cc1cccc(NS(=O)(=O)c2ccc(N3C(=O)c4ccc([N+](=O)[O-])c5c([N+](=O)[O-])ccc(c45)C3=O)cc2)c1	-
Cc1nc(SCc2ccc(F)cc2)c2c3c(sc2n1)CCC3	-
CN1CCN(C(=O)c2cc3c(s2)CCCCC3)CC1	-
Cc1ccc(-n2c(SCC(N)=O)nnc2-c2ccc(Cl)cc2)cc1	-
O=C1NN(c2ccccc2)C(=O)/C1=C/c1cc(Br)ccc1OCCCOc1ccc(Cl)cc1	-
O=S(=O)(NC1CCCc2ccccc21)c1ccc(Br)cc1 (stereo not drawn)	-
COc1ccc(C(C)OC2CC(=O)CC3C(=O)c4cccc(O)c4C(=O)C23)cc1 (stereo not drawn)	-
O=C1/C(=C/c2ccoc2)CCC/C1=C\c1ccoc1	97.0
COc1ccc2occ(C(=O)c3coc4ccc(OC)cc34)c2c1	-
SMILES	RBX1-CUL1 inh
CCc1c(C)sc(NC(=O)c2ccncc2)c1C(=O)NC1CCCC1	-
CC(C)NS(=O)(=O)c1cccnc1Cl	-
O=C1NN(c2cccc(Cl)c2)C(=O)/C1=C/c1cc(I)cc(I)c1O	-
Cc1ccc(CN2CCN(CC(=O)NC3CCCCC3)CC2)cc1	-
Cc1nc2ccccc2nc1CN1CCCC(N2CCOCC2)C1 (stereo not drawn)	-
CCOC(=O)C1=C(C)N=c2s/c(=C\c3ccc(O)cc3)c(=O)n2C1c1ccc(OCC)cc1 (stereo not drawn)	-
CC1=NN(c2ccc(F)cc2)C(=O)/C1=C/c1ccc2c(c1)n(C)c(=O)n2C	-
CCCN1C(=O)/C(=C\c2ccco2)C(=O)N(c2ccccc2)C1=S	-
Cn1c(Oc2ccccc2N=Cc2ccccc2)cc(=O)n(C)c1=O	-
O=C(O)C(Cc1ccccc1)N1C(=O)/C(=C/c2ccc(Cl)cc2)SC1=S (stereo not drawn)	79.2
CCCCCCCCCCCCCCCC[n+]1ccc(/C=C/c2ccc(N(C)C)cc2)cc1	28.7
CC(NCC1CC1)c1ccccc1 (stereo not drawn)	-
N=C1C(=O)Nc2cccc3c2C1c1cccc(NC(=O)c2ccccc2)c1C3=O (stereo not drawn)	-
COC(=O)c1cccc(-c2ccc(/C=C3\C(=O)N(c4cccc(C(=O)O)c4)N=C3C(F)(F)F)o2)c1	95.2
COc1ccc(Br)cc1/C=C1/C(=O)NN(c2cccc(Cl)c2)C1=O	89.4
O=C(Nc1ccc(S(=O)(=O)N2CCC(C(=O)O)CC2)cc1)c1ccccc1Cl	-
COc1ccc(OCc2cc(C(=O)N3CCCCCCC3)n[nH]2)c(Cl)c1	-
COc1cccc(N2CC(NC(=O)/C=C\c3ccc(OC)c(OC)c3)CC2=O)c1 (stereo not drawn)	-
Cc1nsc2nc3c(F)c(F)c(N[C@@H](C)c4ccccc4)c(F)c3cc12	-
O=C1/C(=C\c2cccc(F)c2)SC(=S)N1c1cccc(C(F)(F)F)c1	-
CC1=C(C#N)c2nc(N)c(C#N)c(C)c2/C1=C\c1cccc(F)c1	-
CCc1ccc(NC(=O)CSc2nnc(COc3ccc(OC)cc3)n2CC)cc1	-
CCCC1CCc2c(sc(NC(=O)C3CC=CCC3C(=O)O)c2C(N)=O)C1 (stereo not drawn)	-
Cc1cccc(C)c1NC(=O)Nc1ccc(F)c(Cl)c1	-
COCCO[C@H]1[C@H](NC(=O)C(C)C)c2ccccc2C12CCN(C(=O)c1cccc(F)c1F)CC2	-
COc1cc(/C=C2\SC(=S)N(/N=C/c3cc(OC)c(O)cc3Cl)C2=O)c(Cl)cc1O	45.5
